Test results published in PubChem BioAssay (NCI).
About 83,000 compounds went through this panel and 20% of them were active in at least one assay; those are over-represented in the sample as a whole.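 Step 1: grow cells in 96-well plates. Step 2: add test compound at a single concentration. Step 3: incubate 48 h. Step 4: record percent growth.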 A number with no mark means an inactive call. Active and inactive are the calls of the source. How the source made its calls: active means growth percent below 10; inactive means the rest.

Assays:
Assay in all cases: NCI-60 one-dose screen, 48 h (100 = growth as untreated, 0 = no growth, -100 = all killed)
Conditions in all cases: 10 µM unless noted
T-47D breast = system: T-47D breast
BT-549 breast = system: BT-549 breast
MDA-MB-435 melanoma = system: MDA-MB-435 melanoma
SW-620 colon = system: SW-620 colon
MCF7 breast = system: MCF7 breast
HCT-116 colon = system: HCT-116 colon
HCC-2998 colon = system: HCC-2998 colon
KM12 colon = system: KM12 colon

Row | Compound | growth (T-47D breast) | growth (BT-549 breast) | growth (MDA-MB-435 melanoma) | growth (SW-620 colon) | growth (MCF7 breast) | growth (HCT-116 colon) | growth (HCC-2998 colon) | growth (KM12 colon)
1 | Cn1cc(-c2noc(C(=O)c3cn(C)c4ncc(Br)cc34)n2)c2ccccc21 | 99.7% | 98% | 99.9% | 96.5% | 90.5% | 99.6% | 108% | 96.7%
2 | NC(=S)Cc1ccccc1 | 101% | 110% | 97.7% | 102% | 91% | 104% | 107% | 101%
3 | C#C[C@]1(O)CC[C@H]2[C@@H]3CC=C4c5nc(Nc6ccccn6)sc5CC[C@]4(C)[C@H]3CC[C@@]21C | 10.1% | -27.6% (active) | -32% (active) | -24.9% (active) | 7.94% (active) | 4.49% (active) | 34.5% | -32.3% (active)
4 | Cn1cc(-c2nnc(-c3cn(C)c4ncc(Br)cc34)s2)c2cc(Br)ccc21 | 67.6% | 96.2% | 92.1% | 96.4% | 74.1% | 96.4% | 103% | 94.6%
5 | CCN(CCNc1ccc(C)c2sc3cc(Cl)ccc3c(=O)c12)CC(C)O (stereo not given) | 31.7% | 110% | 6% (active) | 11.9% | 36.7% | 9.99% (active) | 5.33% (active) | 39.2%
6 | CCOC(=O)c1nn(C2CCCCO2)c2ccc(NC(=O)Cn3nnc4ccccc43)cc12 (stereo not given) | 85.5% | 96% | 110% | 105% | 99.5% | 88.6% | 111% | 104%
7 | CC1(C)S[C@@H]2[C@H](NC(=O)[C@H](C(=O)O)c3cccs3)C(=O)N2[C@H]1C(=O)O | 102% | 96.2% | 106% | 113% | 110% | 108% | 103% | 106%
8 | Cc1ncc(C(=O)Nc2ccc(CN3CCN(C)CC3)c(C(F)(F)F)c2)cc1C#Cc1c(N)ncc2ccc(C#N)cc12 | 48.9% | 51.4% | 7.01% (active) | 34.1% | 29.5% | 14.5% | 58.4% | 9.43% (active)
9 | N#C/C(C(=O)c1ccccc1)=C1/C(=O)Nc2ccccc21 | 97.1% | 48.3% | 97.6% | 95.9% | 89.1% | -50.4% (active) | 112% | 100%
10 | Cn1cc(-c2nnc(-c3cn(C)c4ncccc34)s2)c2ccccc21 | 47.9% | 68.3% | 9.15% (active) | 61.6% | 58.6% | 76.6% | 82.6% | 25.4%
11 | CCN(CC)CCCC(C)Nc1ccnc2cc(Cl)c(SCc3ccccc3)cc12 (stereo not given) | -58.3% (active) | -81% (active) | -71.2% (active) | -85.3% (active) | -49.5% (active) | -67.8% (active) | -84.1% (active) | -32.4% (active)
12 | CN(C)CCCNc1nc(-c2cccc(C(Cl)(Cl)Cl)c2)nc(C(Cl)(Cl)Cl)n1 | 109% | 77.8% | 105% | 98.8% | 93.5% | 92.9% | 107% | 111%
13 | c1nc(N2CCOCC2)c2[nH]ccc2n1 | 112% | 101% | 112% | 111% | 90.6% | 103% | 110% | 115%
14 | C=C(C)[C@@H]1CC[C@]2(C(=O)NCCCCCCN(CCCN)CCCN)CC[C@]3(C)[C@H](CC[C@@H]4[C@@]5(C)CC[C@H](OCCCN)C(C)(C)[C@@H]5CC[C@]43C)[C@@H]12 | 85.3% [100 µM] | 118% [100 µM] | 89.6% [100 µM] | 7.33% [100 µM] (active) | 14.5% [100 µM] | 12.6% [100 µM] | 77.1% [100 µM] | 31.5% [100 µM]
15 | CCOC(=O)c1nc2c3ccccc3ccn2c1C(=O)OC | 76.4% | 97% | 96.5% | 100% | 97.6% | 97.5% | 91.1% | 107%
16 | O=C(Nc1ccccc1)Nc1ccc(C(=O)/C=C/c2ccc(N3CCCC3)cc2)cc1 | 58.9% | 93.3% | 4.29% (active) | 83.6% | 66% | 52.9% | 81.4% | 52.5%
17 | O=C(Nc1ccc(CN2CCOCC2)c(C(F)(F)F)c1)c1nc2ccc3[nH]ncc3c2c2c1CCCC2 | 62.6% | 136% | 96.6% | 99.4% | 83.1% | 79.4% | 116% | 83.9%
18 | COCc1nc2ccccc2[nH]1 | 104% | 164% | 102% | 106% | 88.7% | 99.9% | 106% | 106%
19 | CC1(C)[C@@H](NOCCCN)CC[C@]2(C)[C@H]3C(=O)C=C4[C@@H]5C[C@](C)(C(=O)O)CC[C@]5(C)CC[C@@]4(C)[C@]3(C)CC[C@@H]12 | -29.8% [100 µM] (active) | -23.2% [100 µM] (active) | -59.1% [100 µM] (active) | -43.3% [100 µM] (active) | -25.2% [100 µM] (active) | -87.4% [100 µM] (active) | -50% [100 µM] (active) | -65.8% [100 µM] (active)
20 | CC[C@]12C=CCN3CC[C@@]4(c5ccc(OC)cc5N(C)[C@H]4[C@@](O)(C(=O)OC)[C@@H]1OC(=O)CCC(=O)N[C@H](Cc1c[nH]c4ccccc14)C(=O)OC)[C@@H]32 | -29.3% [100 µM] (active) | -16.5% [100 µM] (active) | -60.6% [100 µM] (active) | -50.6% [100 µM] (active) | -43.3% [100 µM] (active) | 3.55% [100 µM] (active) | -43.3% [100 µM] (active) | -35.1% [100 µM] (active)
21 | O=C(NCc1ccccc1)C(Cl)Cl | 102% | 122% | 103% | 107% | 90.1% | 108% | 107% | 101%
22 | CSc1nc2c(c(=O)n1C)C1(C(=O)N(Cc3ccccc3)c3ccccc31)c1c(nc(SC)n(C)c1=O)N2 | 63.7% | 104% | 107% | 94.3% | 82.6% | 93% | 99.6% | 87.9%
23 | Cc1cccc([N+](=O)[O-])c1I | 104% | 110% | 103% | 108% | 114% | 112% | 101% | 112%
24 | CCN(CC)CCCOc1ccc2c(c1)O/C(=C\c1cccc(OC)c1)C2=O | 87.6% | 78.4% | 91.9% | 73.9% | 72.8% | 51.8% | 86.7% | 93.2%
25 | COc1ccc(OC)c([N+](=O)[O-])c1C(=O)CNC(C)=O | 103% | 84.5% | 103% | 106% | 92.7% | 106% | 101% | 106%
26 | O=C1CC(c2ccccc2)Cc2nc3ccc(Br)cc3cc21 (stereo not given) | 67.2% | 6.48% (active) | -39.8% (active) | 25.1% | 61.2% | 5.56% (active) | 27% | 8.94% (active)
27 | CCN(CC)CCCCCCNc1cccc2cc(Br)cnc12 | 112% | 80.8% | 31.5% | 56.5% | 109% | 72.2% | 88.3% | 65.7%
28 | C[C@@H]1C[C@H]2C(=O)O[C@@H](C)[C@H](NC(=O)[C@H](Cc3cc(F)cc(F)c3)NC(=O)Nc3ccc(C4CC4)cc3F)C(=O)N3CCC[C@H]3C(=O)N3CCCC[C@H]3C(=O)N[C@@H](C)C(=O)N2C1 | 5.43% (active) | -1.76% (active) | 3.38% (active) | 27.7% | 12.7% | -4.75% (active) | -10.3% (active) | 15.6%
29 | Cc1ccc(S(=O)(=O)Oc2ccc([N+](=O)[O-])cc2[N+](=O)[O-])cc1 | 94.5% | -8.38% (active) | 25.2% | 18.4% | 70.7% | 5.12% (active) | 99.8% | 102%
30 | [2H]C1([2H])CCN(C(=O)C2CC2)c2cc(NS(=O)(=O)c3ccc(-c4cccc(C(N)=O)c4)cc3)ccc21 | 19.5% | 79% | -11.2% (active) | 31% | 21.4% | 81.5% | 60.1% | 19.8%
